In PubChem BioAssay (Tox21):
Results filed as inconclusive are left out. Activity calls are given as the source filed them. Unless noted, calls follow the shape of the dose curve; as a rule, active = well fitted curve in the direction sought with a large enough effect in the repeat runs; inconclusive = weak or mixed curves; inactive = no such curve, though single readings can be large; an effect the other way counts as inactive or inconclusive.

Columns and labels:
[1] = qHTS assay to identify aromatase inhibitors - cell viability counter screen (AID 743084);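 also: cells stimulated with testosterone during compound exposure; nearly all actives have a fitted effect of over 55% in size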
[2] = biological target: Aryl hydrocarbon receptor (Homo sapiens) (UniProt P35869); assay: qHTS assay to identify small molecule that activate the aryl hydrocarbon receptor (AhR) signaling pathway (AID 743085);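 also: HG2L7.5c1 human HepG2 liver cells with stably integrated DRE-driven firefly reporter; series mostly up to about 70 µM; nearly all actives have a fitted effect of over 15% in size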
Procedure, shortened: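 AhR agonist activity is inferred from enhanced light output of a DRE-controlled firefly luciferase reporter in HepG2 cells, measured with ONE-Glo following 24 h treatment at 37C.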

[3] = qHTS assay to identify small molecule that activate the aryl hydrocarbon receptor (AhR) signaling pathway - cell viability counter screen (AID 743086);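 also: HepG2 liver cells carrying the AhR DRE luciferase reporter; series mostly up to about 70 µM; nearly all actives have a fitted effect of over 45% in size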
Procedure, shortened: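 Cytotoxicity counter screen: CellTiter-Fluor signal (30 min, 37 C) in 4000 HepG2 cells/well carrying the DRE-luciferase reporter, following 24 h compound exposure at 37 C.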

[4] = biological target: Peroxisome proliferator-activated receptor gamma (Homo sapiens) (UniProt P37231); assay: qHTS assay to identify small molecule agonists of the peroxisome proliferator-activated receptor gamma (PPARg) signaling pathway (AID 743094; active = well fitted activation curve with a large enough effect in the signal ratio in the repeat runs, not every such curve was filed as active; the % refers to the signal ratio)
Procedure, shortened: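 Quantitative HTS agonist mode: stable HEK293H line with UAS-beta-lactamase reporter under PPARg control, 17 h compound exposure at 37C, fluorescence after 1 h FRET substrate loading at room temperature.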

[5] = biological target: Peroxisome proliferator-activated receptor gamma (Homo sapiens) (UniProt P37231); assay: qHTS assay to identify small molecule antagonists of the peroxisome proliferator-activated receptor gamma (PPARg) signaling pathway (AID 743191; calls by dose curve; also: series mostly up to about 63 µM; nearly all actives have a fitted effect of over 30% in size)
Procedure, shortened: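 Beta-lactamase reporter under UAS control in HEK293H PPARg-bla cells; compound treatment 17 h at 37C. Read-out: fluorescence intensity after 1 h room-temperature incubation with LiveBLAzer B/G FRET substrate.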

[6] = qHTS assay to identify small molecule antagonists of the peroxisome proliferator-activated receptor gamma (PPARg) signaling pathway - cell viability counter screen (AID 743194); also: nearly all actives have a fitted effect of over 55% in size
Procedure, shortened: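 Viability was measured as CellTiter-Glo luminescence in GeneBLAzer PPARg UAS-bla HEK293H cells. These cells had been exposed 17 h at 37 C to compounds together with rosiglitazone at 50 nM final, with the beta-lactamase readout taken in the same wells.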

[7] = qHTS assay for small molecule agonists of the antioxidant response element (ARE) signaling pathway (AID 743202; active = well fitted activation curve with a large enough effect in the signal ratio in the repeat runs, not every such curve was filed as active; the % refers to the signal ratio)
Procedure, shortened: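 An ARE-responsive beta-lactamase gene stably integrated in HepG2 cells serves as reporter. After 5 h plating and 16 h compound incubation at 37 C, fluorescence of the B/G FRET substrate was measured.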

[8] = qHTS assay for small molecule agonists of the antioxidant response element (ARE) signaling pathway - cell viability counter screen (AID 743203; calls by dose curve; also: nearly all actives have a fitted effect of over 55% in size)
Procedure, shortened: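 Seeded at 2,000 cells/well, ARE-bla HepG2 cells were incubated 5 hrs before compound addition. After 16 hrs of treatment at 37C with 5% CO2, CellTiter-Glo reagent was added and luminescence read 30 min later.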

[9] = qHTS assay for small molecule activators of the heat shock response signaling pathway - cell viability counter screen (AID 743209); also: nearly all actives have a fitted effect of over 50% in size
Procedure, shortened: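 First, HSE-bla HeLa cells were seeded at 1500 cells/well and kept overnight at 37 C. Next, compounds were pinned in and incubated 5 h. After the FRET substrate step, CellTiter-Glo was added and luminescence read 30 min later.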

[10] = qHTS assay for small molecule activators of the heat shock response signaling pathway (AID 743210; active = well fitted activation curve with a large enough effect in the signal ratio in the repeat runs, with a control signal flat, not every such curve was filed as active; the % refers to the signal ratio;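 also: HeLa cells with beta-lactamase reporter driven by heat shock elements; series mostly up to about 63 µM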)
Procedure, shortened: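 In HSE-bla HeLa cells, 5 h compound incubation (37 C) precedes addition of LiveBLAzer B/G substrate; after 2.5 h at room temperature, fluorescence intensity indicates reporter induction.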

[11] = qHTS assay to identify small molecule agonists of the peroxisome proliferator-activated receptor delta (PPARd) signaling pathway - cell viability counter screen (AID 743211); also: nearly all actives have a fitted effect of over 55% in size
Procedure, shortened: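 qHTS cell viability: PPARd-bla HEK293H; 17 h cpd, 37C; CellTiter-Glo, luminescence at 30 min RT.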

[12] = biological target: Peroxisome proliferator-activated receptor delta (Homo sapiens) (UniProt Q03181); assay: qHTS assay to identify small molecule agonists of the peroxisome proliferator-activated receptor delta (PPARd) signaling pathway (AID 743212; calls by dose curve)
Procedure, shortened: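 HEK293H UAS-bla reporter cells, human PPARd system; compounds delivered in DMSO after 5 h plating, then at 37 C. Beta-lactamase FRET read, 2 h RT substrate step.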

[13] = qHTS assay to identify small molecule antagonists of the peroxisome proliferator-activated receptor delta (PPARd) signaling pathway - cell viability counter screen (AID 743213); also: nearly all actives have a fitted effect of over 50% in size
Procedure, shortened: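 Viability counter-screen, qHTS format: PPARd-bla HEK293H, L165041 300 nM final, 17 h compound exposure at 37 C, CellTiter-Glo luminescence after 30 min RT.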

[14] = biological target: Peroxisome proliferator-activated receptor delta (Homo sapiens) (UniProt Q03181); assay: qHTS assay to identify small molecule antagonists of the peroxisome proliferator-activated receptor delta (PPARd) signaling pathway (AID 743215; active = well fitted inhibition curve with a large enough effect in the signal ratio in the repeat runs, not every such curve was filed as active; the % refers to the signal ratio;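 also: cells stimulated with agonist L165041 at 300 nM final during compound exposure; series mostly up to about 62 µM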)
Procedure, shortened: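 Inhibition of L165041-driven (300 nM final) PPARd signaling is scored in HEK293H UAS-bla cells. Exposure lasts 17 h at 37 C; beta-lactamase activity is then read by FRET substrate fluorescence after 2 h at room temperature.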

[15] = qHTS assay to identify small molecule agonists of the farnesoid-X-receptor (FXR) signaling pathway - cell viability counter screen (AID 743218); also: nearly all actives have a fitted effect of over 45% in size
Procedure, shortened: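 Cytotoxicity counter-screen run in parallel, same wells: FXR-UAS-bla HEK 293T cells dosed 16 h at 37 C, viability read by CellTiter-Glo luminescence after 30 min at room temperature.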

[16] = qHTS assay to identify small molecule antagonists of the farnesoid-X-receptor (FXR) signaling pathway - cell viability counter screen (AID 743221; active = well fitted cell-killing curve with a large enough effect in the repeat runs, not every such curve was filed as active; also: nearly all actives have a fitted effect of over 50% in size)
Procedure, shortened: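 After a 5 h settling period, FXR-bla HEK 293T cells receive compound and chenodeoxycholic acid (50 uM final) and incubate 16 h at 37 C; CellTiter-Glo luminescence, read after 30 min at room temperature, reports cell viability.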

[17] = biological target: Vitamin D3 receptor (Homo sapiens) (UniProt P11473); assay: qHTS assay to identify small molecule agonists of the vitamin D receptor (VDR) signaling pathway (AID 743222; calls by dose curve)
Procedure, shortened: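 Quantitative HTS agonist-mode screen: compounds in DMSO were pin-transferred onto VDR-bla cells and incubated 16 h at 37C, 5% CO2. Reporter activity was detected with LiveBLAzer B/G FRET substrate after 2 h at room temperature.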

[18] = biological target: Vitamin D3 receptor (Homo sapiens) (UniProt P11473); assay: qHTS assay to identify small molecule antagonists of the vitamin D receptor (VDR) signaling pathway (AID 743223; active = well fitted inhibition curve with a large enough effect in the signal ratio in the repeat runs, not every such curve was filed as active; the % refers to the signal ratio)
Procedure, shortened: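 Reporter line VDR-bla; stimulus 1alpha,25-(OH)2 vitamin D3, 3 nM final; compound co-addition, 16 h 37C/5% CO2; LiveBLAzer B/G substrate 2 h RT; fluorescence intensity.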

[19] = biological target: Bile acid receptor (Homo sapiens) (UniProt Q96RI1); assay: qHTS assay to identify small molecule antagonists of the farnesoid-X-receptor (FXR) signaling pathway (AID 743217; active = well fitted inhibition curve with a large enough effect in the signal ratio in the repeat runs, not every such curve was filed as active; the % refers to the signal ratio)
Procedure, shortened: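 Antagonist mode against 50 uM (final) chenodeoxycholic acid stimulation in FXR-bla HEK 293T cells, 16 h at 37 °C. Inhibition detected as reduced beta-lactamase activity via LiveBLAzer B/G FRET fluorescence after 2 h at room temperature.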

[20] = biological target: Bile acid receptor (Homo sapiens) (UniProt Q96RI1); assay: qHTS assay to identify small molecule agonists of the farnesoid-X-receptor (FXR) signaling pathway (AID 743220; active = well fitted activation curve with a large enough effect in the signal ratio in the repeat runs, not every such curve was filed as active; the % refers to the signal ratio)
Procedure, shortened: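 Beta-lactamase reporter under UAS control in GeneBLAzer FXR HEK 293T cells (5000/well) measured with LiveBLAzer FRET substrate after 2 h at room temperature. Compound exposure lasted 16 h at 37C.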

Measured: Potency

Chain of Peroxisome proliferator-activated receptor gamma (Homo sapiens) (P37231 whole entry, looked up): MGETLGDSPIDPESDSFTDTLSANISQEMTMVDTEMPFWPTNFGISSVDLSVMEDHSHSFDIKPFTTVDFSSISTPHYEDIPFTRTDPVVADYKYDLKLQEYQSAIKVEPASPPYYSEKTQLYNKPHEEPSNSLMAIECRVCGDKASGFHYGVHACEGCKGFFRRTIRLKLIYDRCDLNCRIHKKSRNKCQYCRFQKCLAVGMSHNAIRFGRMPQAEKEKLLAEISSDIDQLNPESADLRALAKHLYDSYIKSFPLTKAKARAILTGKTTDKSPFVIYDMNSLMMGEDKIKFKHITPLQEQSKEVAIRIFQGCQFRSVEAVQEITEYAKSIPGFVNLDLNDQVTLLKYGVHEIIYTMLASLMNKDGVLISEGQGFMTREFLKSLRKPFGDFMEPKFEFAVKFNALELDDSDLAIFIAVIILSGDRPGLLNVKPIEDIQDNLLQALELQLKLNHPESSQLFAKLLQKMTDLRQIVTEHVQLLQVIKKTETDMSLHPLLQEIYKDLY
Chain of Aryl hydrocarbon receptor (Homo sapiens) (P35869 whole entry, looked up): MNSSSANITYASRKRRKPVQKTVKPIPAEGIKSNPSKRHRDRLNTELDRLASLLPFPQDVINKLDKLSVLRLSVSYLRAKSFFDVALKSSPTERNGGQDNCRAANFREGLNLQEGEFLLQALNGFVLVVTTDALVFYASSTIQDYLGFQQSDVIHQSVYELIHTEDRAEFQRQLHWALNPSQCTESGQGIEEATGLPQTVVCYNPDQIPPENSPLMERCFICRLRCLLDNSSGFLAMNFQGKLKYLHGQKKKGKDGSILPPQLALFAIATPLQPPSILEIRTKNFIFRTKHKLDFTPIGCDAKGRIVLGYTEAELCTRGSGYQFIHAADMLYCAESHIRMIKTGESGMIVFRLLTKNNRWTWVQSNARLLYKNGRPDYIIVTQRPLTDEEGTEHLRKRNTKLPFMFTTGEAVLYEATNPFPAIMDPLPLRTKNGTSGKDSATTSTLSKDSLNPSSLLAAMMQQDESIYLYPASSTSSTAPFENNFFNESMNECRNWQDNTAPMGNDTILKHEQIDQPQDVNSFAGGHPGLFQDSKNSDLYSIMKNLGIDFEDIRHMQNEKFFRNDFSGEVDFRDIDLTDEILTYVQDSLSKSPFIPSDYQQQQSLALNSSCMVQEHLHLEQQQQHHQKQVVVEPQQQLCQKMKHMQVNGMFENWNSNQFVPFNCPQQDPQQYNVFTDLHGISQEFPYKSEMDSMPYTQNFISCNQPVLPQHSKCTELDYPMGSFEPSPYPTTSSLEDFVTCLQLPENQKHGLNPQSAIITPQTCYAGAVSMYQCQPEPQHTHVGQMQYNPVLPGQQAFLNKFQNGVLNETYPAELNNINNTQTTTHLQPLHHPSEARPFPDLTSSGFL
Chain of Peroxisome proliferator-activated receptor delta (Homo sapiens) (Q03181 whole entry, looked up): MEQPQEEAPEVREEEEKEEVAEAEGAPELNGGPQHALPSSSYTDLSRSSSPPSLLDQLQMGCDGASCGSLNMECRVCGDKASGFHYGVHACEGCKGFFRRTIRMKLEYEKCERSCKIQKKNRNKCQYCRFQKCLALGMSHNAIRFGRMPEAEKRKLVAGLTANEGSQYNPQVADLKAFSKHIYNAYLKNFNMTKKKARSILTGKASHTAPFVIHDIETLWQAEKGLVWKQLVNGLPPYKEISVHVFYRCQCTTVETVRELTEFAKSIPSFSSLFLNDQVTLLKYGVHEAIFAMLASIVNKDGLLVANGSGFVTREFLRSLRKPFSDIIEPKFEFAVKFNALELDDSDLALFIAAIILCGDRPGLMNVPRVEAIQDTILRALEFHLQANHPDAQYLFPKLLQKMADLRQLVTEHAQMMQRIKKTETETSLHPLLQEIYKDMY
Chain of Vitamin D3 receptor (Homo sapiens) (P11473 whole entry, looked up): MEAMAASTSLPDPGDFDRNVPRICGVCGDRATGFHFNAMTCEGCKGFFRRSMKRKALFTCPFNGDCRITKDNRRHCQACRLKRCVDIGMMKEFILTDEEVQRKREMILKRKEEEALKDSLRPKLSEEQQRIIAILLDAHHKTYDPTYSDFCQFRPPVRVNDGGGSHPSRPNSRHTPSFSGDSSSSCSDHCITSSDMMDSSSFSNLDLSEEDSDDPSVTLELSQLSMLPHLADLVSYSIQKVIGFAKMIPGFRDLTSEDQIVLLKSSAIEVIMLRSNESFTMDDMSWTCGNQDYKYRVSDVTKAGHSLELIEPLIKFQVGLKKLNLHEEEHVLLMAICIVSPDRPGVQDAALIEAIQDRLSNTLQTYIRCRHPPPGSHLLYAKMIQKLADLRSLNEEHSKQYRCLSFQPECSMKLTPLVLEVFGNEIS
Chain of Bile acid receptor (Homo sapiens) (Q96RI1 whole entry, looked up): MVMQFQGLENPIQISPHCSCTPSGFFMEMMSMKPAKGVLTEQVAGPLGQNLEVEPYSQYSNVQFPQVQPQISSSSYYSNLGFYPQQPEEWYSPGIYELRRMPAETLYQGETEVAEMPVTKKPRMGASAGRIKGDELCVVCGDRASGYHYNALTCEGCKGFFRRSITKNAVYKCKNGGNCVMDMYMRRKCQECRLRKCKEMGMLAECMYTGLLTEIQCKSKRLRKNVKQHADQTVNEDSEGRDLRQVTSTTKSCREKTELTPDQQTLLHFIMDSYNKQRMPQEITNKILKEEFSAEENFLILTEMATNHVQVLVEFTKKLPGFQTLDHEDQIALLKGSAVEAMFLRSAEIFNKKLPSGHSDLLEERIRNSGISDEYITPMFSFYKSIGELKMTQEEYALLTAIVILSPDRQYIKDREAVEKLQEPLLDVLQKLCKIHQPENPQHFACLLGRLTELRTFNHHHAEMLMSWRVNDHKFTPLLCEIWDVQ

Cc1cc(C)c(N)c(Cl)c1
not listed: [19] | [20]
inactive: all other assays above

CN1CCN(C(=O)C2CCCCC2)CC1
not listed: [16]
inactive: all other assays above

O=Cc1ccccc1S(=O)(=O)O
not listed: [19] | [20]
inactive: all other assays above

CCCC(=O)C(CC)Sc1ccoc1C (configuration not stated)
not listed: [12] | [14] | [18] | [19] | [20]
inactive: all other assays above

Cc1cc(O)c(Cl)cc1C
not listed: [16]
inactive: all other assays above

C=CCn1cc[n+](C)c1
not listed: [12] | [14] | [19] | [20]
inactive: all other assays above

COc1cc(OC)cc(OC)c1
not listed: [12] | [19] | [20]
inactive: all other assays above

CC1(C)S[C@@H]2[C@H](NC(=O)Cc3ccccc3)C(=O)N2[C@H]1C(=O)O (tested in a mixture with another compound)
not listed: [17] | [18] | [19] | [20]
inactive: all other assays above

CCc1ncc(C)[nH]1
not listed: [19]
inactive: all other assays above

CC(=O)OC/C=C(/C)CCC=C(C)C
not listed: [17] | [18] | [19] | [20]
inactive: all other assays above

CC(=O)SC[C@@H](C)C(=O)N1CCC[C@H]1C(=O)N[C@@H](Cc1ccccc1)C(=O)O
inactive: all assays above

C=C(C)C(=O)OCCOC1CC2CC1C1C=CCC21 (configuration not stated)
not listed: [18] | [20]
inactive: all other assays above

C=CC(C)(CCC=C(C)C)OC(=O)C(C)C (configuration not stated)
not listed: [19] | [20]
inactive: all other assays above

Cc1ccc(NC(N)=O)cc1
not listed: [13] | [19] | [20]
inactive: all other assays above

CCOC(=O)[C@H](CCc1ccccc1)N[C@H]1CS[C@H](c2cccs2)CN(CC(=O)O)C1=O
not listed: [16] | [17] | [18] | [19] | [20]
inactive: all other assays above

CCCCCCC(=O)c1ccccc1
not listed: [15] | [17] | [18] | [19]
inactive: all other assays above
